TIM10 inh: TIM10 yeast growth inhibition; S. cerevisiae TIM10 strain growth, BacTiter-Glo luminescence, 24 h; inhibition, % at 10 µM; hit rate 1.4% among 330,000; AID 463195;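 active = inhibition of 40% or more at the single tested concentration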;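 also: wild-type TIM10 isogenic control strain grown at permissive 25 °C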
tim23-1 inh: growth inhibitors of tim23-1 mutant yeast; hit rate 1.3% among 330,000; S. cerevisiae tim23-1 growth, BacTiter-Glo luminescence, 24 h; AID 463212; inhibition, % at 20 µM;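 active = growth inhibition of the mutant yeast at or above 50%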;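 also: temperature-sensitive mutant grown at 25 °C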
PfHsp90 set2: inhibits growth of yeast expressing Plasmodium falciparum Hsp90; S. cerevisiae expressing PfHsp90, BacTiter-Glo ATP, 48 h; yeast lacking PDR1 and PDR3 efflux regulators; inhibition, % at 9.4 µM; hit rate 0.32% among 310,000;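 active = every replicate shows inhibition above about 80%, whatever the replicate mean, limit read from the data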
SKKanGAS inh: inhibitors of SKKanGAS S. pyogenes growth in kanamycin (SK-promoter or general growth effect); BacTiter-Glo, 6 h; inhibition, % at 7.5 µM; hit rate 1.3% among 300,000; AID 1662;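 active = mean replicate score, as percent of positive control median, at least 50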;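 also: strain carries kanamycin resistance gene driven by streptokinase promoter and grows in 40 µg/ml kanamycin; loss of luminescence reflects streptokinase promoter inhibition or plain growth inhibition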
tim10-1 inh: growth inhibitors of tim10-1 mutant yeast | AID 463190 | inhibition, % at 20 µM | hit rate 2.2% among 330,000 | S. cerevisiae tim10-1 ts strain growth, BacTiter-Glo, 24 h;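 active = inhibition of at least 40%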;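 also: mutant grown at 25 °C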
V-ATPase pH: yeast V-ATPase proton transport regulation by pHLuorin; S. cerevisiae, pHLuorin cytosolic pH fluorescence; response, % at 10 µM; hit rate 0.37% among 350,000; in the data active = response mostly above about 7.3%, no sharp cut-off; inactive = mostly below about 5.4%; also: actives read high
tim10-1 conf: confirmation of tim10-1 mutant yeast growth inhibitors; shares compounds with tim10-1 inh; S. cerevisiae tim10-1 ts strain growth, BacTiter-Glo, 24 h; inhibition, % at 20 µM; hit rate 56% among 7,400; AID 463213;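 active = inhibition of yeast growth at or above a set limit in either of two repeat tests at 20 µM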;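 also: tim10-1 mutant grown at permissive 25 °C to find synthetic lethal compounds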
Large screens that a line does not name were inactive (follow-up assays come after a bar, where shown). Rows were chosen to be rich in hits. Some 4.6% of all compounds tested hit in one or more screens of this group.

O=C(O)c1ccc(Nc2nc(-c3ccccc3)nc3ccccc23)cc1	tim10-1 inh 53 | tim10-1 conf inactive
CC(C)N(CCn1c(SCC(=O)Nc2cccnc2Cl)nc2ccccc2c1=O)C(C)C	none (no result: SKKanGAS inh)
COc1cc(C(=O)Nc2ccc(Nc3ccccc3)cc2)cc(OC)c1OC	tim10-1 inh 43.3 | tim10-1 conf 41.6
CCn1c(SCc2nc(-c3ccccc3)no2)nnc1-c1ccco1	none
O=c1[nH]cnc(O)c1C(c1ccc([N+](=O)[O-])cc1)c1c(O)nc[nH]c1=O	none
CC(/C=N/NC(=O)CSc1ccccn1)=C\c1ccc(C(C)C)cc1	none
COC(=O)[C@H](CC(C)C)N(Cc1ccccc1)S(=O)(=O)N(Cc1ccc(OC)cc1)[C@@H](CC(C)C)C(=O)OC	none (no result: SKKanGAS inh)
CCOC(=O)C1CCN(C(=O)CSc2nc3ncccc3[nH]2)CC1	none
Cc1ccc(/C(N)=N/OC(=O)CN(C)S(=O)(=O)c2ccc(C)cc2)cc1	tim10-1 inh 46.7 | tim10-1 conf inactive
O=C(OCc1ccccc1)N1CCC2CC1c1cc(-c3cc4ccccc4o3)ccc12 (stereo not drawn)	none (no result: TIM10 inh, tim23-1 inh, PfHsp90 set2, SKKanGAS inh, tim10-1 inh)
O=C(CC(NC(=O)C(F)(F)F)c1ccccc1)Nc1nnc(CCc2ccccc2)s1 (stereo not drawn)	none
CCn1nc(C)c(NC(=O)c2cnn3c(C(F)F)cc(-c4ccccc4)nc23)c1C	tim10-1 inh 42 | tim10-1 conf inactive
FC(F)(F)c1nc2ccccc2c2nc3ccccc3n12	tim10-1 inh 41 | tim10-1 conf inactive
N/C(=N\OC(=O)c1cccs1)c1cccnc1	none
CCCC(=O)Nc1sc(C)c(C)c1C#N	none (no result: PfHsp90 set2)
Cc1ccc2occ(/C=C/C(=O)c3ccccc3O)c(=O)c2c1	tim10-1 inh 48 | tim10-1 conf 33
O=c1cc(O)c2sc3nc(-c4cccnc4)cc(C(F)(F)F)c3c2[nH]1	none
O=C(COC(=O)CCS(=O)(=O)c1ccccc1)Nc1cc(S(=O)(=O)N2CCCCC2)ccc1Cl	tim10-1 inh 40 (no result: PfHsp90 set2) | tim10-1 conf 42
CCOC(=O)CSc1nnc(NC(=O)CN2CCCCC2)s1	none
O=C(CSc1nc(O)c(C2CCCCC2)c(=O)[nH]1)Nc1ccccc1Cl	none
COc1cccc(-c2cc(CC3(O)CCN(CCCc4ccccc4)CC3)on2)c1	none
Cc1ccccc1C1C(C#N)=C2NC(=O)c3c(sc4c3CCCCC4)N2C2=C1C(=O)CC(C)(C)C2 (stereo not drawn)	tim10-1 inh 46 (no result: PfHsp90 set2, V-ATPase pH) | tim10-1 conf 32
Cc1nc([N+](=O)[O-])c(Br)n1CC(=O)c1ccc(Cl)cc1	tim10-1 inh 43.4 (no result: PfHsp90 set2) | tim10-1 conf 38.0
O=[N+]([O-])c1cc(/C=N/NC(=S)Nc2ccccc2Cl)ccc1Cl	tim10-1 inh 46 (no result: SKKanGAS inh) | tim10-1 conf inactive
CCc1nc(NCC2CC2)c2nnn(Cc3ccccc3)c2n1	none (no result: TIM10 inh, tim23-1 inh, PfHsp90 set2, SKKanGAS inh, tim10-1 inh)
Cc1cccc(OCC(=O)Nc2ccccc2N2CCN(C(=O)C(C)C)CC2)c1C	tim10-1 inh 48 (no result: PfHsp90 set2) | tim10-1 conf 30
Cc1ccc(-n2nc(-c3cccs3)cc2C(=O)NCC2CCCO2)c(C)c1 (stereo not drawn)	tim10-1 inh 40.7 | tim10-1 conf inactive
CCOC(=O)Nc1nc(-c2ccccc2)c(C(=O)c2ccccc2)s1	tim10-1 inh 40 | tim10-1 conf inactive
C=CCNc1sc(C(=O)c2ccccc2)c(N)c1-c1nc2ccccc2s1	tim10-1 inh 40 (no result: PfHsp90 set2) | tim10-1 conf inactive
O=[N+]([O-])c1ccc(Cl)c2c1C1C=CCC1C(c1ccccn1)N2 (stereo not drawn)	none
CCCCCCCSc1nsc(N)n1	tim10-1 inh 45.4 (no result: PfHsp90 set2) | tim10-1 conf inactive
CC(C)CNC(=O)c1c2c(nc3ccccc13)-c1ccccc1CC2	none (no result: PfHsp90 set2)
CN(Cc1cn(C)nc1-c1ccccc1F)CC1CCCCO1 (stereo not drawn)	none
COc1ccc2nc(C)cc(N3CCN(S(=O)(=O)c4ccccc4F)CC3)c2c1	tim10-1 inh 40.2 (no result: PfHsp90 set2, SKKanGAS inh) | tim10-1 conf inactive
CN(C)S(=O)(=O)c1cccc(-c2cn3cc(Cl)ccc3n2)c1	tim10-1 inh 45 | tim10-1 conf 34
N#Cc1ccc(Cn2ccnc2C(=O)Nc2ccccc2)cc1	tim10-1 inh 57 | tim10-1 conf inactive
COc1cc(C(=O)Nc2ccc(Cl)c(C(F)(F)F)c2)cc(OC)c1OC	tim10-1 inh 42.8 | tim10-1 conf 53.3
CCc1ccc(/C=c2\s/c(=C\C(=O)C(C)(C)C)[nH]c2=O)cc1	SKKanGAS inh 102.3, tim10-1 inh 52.9 | tim10-1 conf 43.5
Cc1cccc(C)c1OCC(=O)Nn1c(COc2ccccc2)nc2ccccc2c1=O	none (no result: PfHsp90 set2)
C#CCNc1c2c(nc3ncnn13)CC(C)CC2 (stereo not drawn)	none
CCOC(=O)c1c(-c2ccc(C)o2)csc1NC(=S)NC(=O)c1ccccc1Br	none
CCCCC[n+]1ccn(-c2nc3ccccc3nc2[N-]S(=O)(=O)c2ccc(C)cc2)c1	none
CN(C)C1C(=O)c2ccccc2C1=O	none
O=S(=O)(NCc1ccco1)c1ccc2c(c1)Cc1ccccc1-2	tim10-1 inh 45 (no result: PfHsp90 set2) | tim10-1 conf 35
N=C(N)c1ccc(/C=C/c2ccc(C(=N)N)cc2O)cc1	SKKanGAS inh 100, tim10-1 inh 56 | tim10-1 conf 70
Cc1c(Cl)cccc1NC(=S)NCc1ccccc1Cl	none
CC(C)(C)c1ccc(C(=O)O[C@H]2[C@H](Cc3ccccc3)NS(=O)(=O)[C@H]3C[C@@H]4C=C[C@]23O4)cc1	none (no result: SKKanGAS inh)
Cc1ccc(N=c2c([N+](=O)[O-])nn(-c3ccccc3)n2O)c(C)c1	tim10-1 inh 46.8 | tim10-1 conf 41.5
CC(C)NC(=S)N/N=C1\CCCCc2ccccc21	tim10-1 inh 57 | tim10-1 conf 38
CCOc1cc(C2CC(=O)c3c(ccc4ccccc34)N2)ccc1O (stereo not drawn)	none
COc1ccc(-c2nnc3sc(-c4ccccn4)nn23)cc1	tim10-1 inh 44 (no result: PfHsp90 set2, V-ATPase pH) | tim10-1 conf inactive
Cc1cccc(C)c1-n1c(C)cc(/C=N\NC(=O)CC(=O)NC2CCCCC2)c1C	tim10-1 inh 41.1 | tim10-1 conf inactive
O=C(CSc1n[nH]c(-c2ccco2)n1)N1c2ccccc2Sc2ccccc21	tim10-1 inh 46 (no result: PfHsp90 set2) | tim10-1 conf inactive
COc1ccccc1OCC(=O)NCC1CCCN(Cc2cnn(C(C)C)c2)C1 (stereo not drawn)	none (no result: PfHsp90 set2)
COc1ccc(-c2nc(-c3ccccn3)no2)cc1	PfHsp90 set2 86, tim10-1 inh 49 (no result: SKKanGAS inh) | tim10-1 conf 56
Cc1c(/C=C/C(=O)c2ccccc2O)cnn1C	tim10-1 inh 50 | tim10-1 conf 39
COc1ccccc1NS(=O)(=O)c1cc(NC(=O)CNC(=O)c2ccc(C)s2)ccc1Cl	none
C/C(CCC(C)C)=N\Nc1cc(C)c2ccccc2n1	none
CC(=O)c1ccc(NC(=O)COC(=O)/C=C/c2cccs2)cc1	none (no result: SKKanGAS inh)
COc1ccccc1-n1cc(-c2ccccc2)c2c(=S)nc[nH]c21	tim10-1 inh 48.4 | tim10-1 conf inactive
CSCc1ccc(C(=O)NC2CC(C)(C)Cc3c2cnn3-c2ccc(F)cc2)o1 (stereo not drawn)	tim10-1 inh 41 | tim10-1 conf inactive
CCN(CC)CCN1C(=O)C(=O)/C(=C(/O)c2ccc(S(=O)(=O)N3CCOCC3)cc2)C1c1ccc(C)cc1 (stereo not drawn)	none
